Assay results reported in PubChem BioAssay AID686979 (National Center for Advancing Translational Sciences (NCATS), 2013).
Screen size: about 420,000 compounds; about 50,000 (12%) were called active. Where a call stands in place of a potency, no number is given. Roughly 26% stayed inconclusive and do not appear here. Calls follow the shape of the dose curve; as a rule, active = well fitted inhibition curve with a large enough effect; inconclusive = small, poorly fitted or top-dose-only effect; inactive = flat fitted curve, though single readings scatter. Many of the other results were omitted from the sample, so actives are more common in it than they were.

Experiment: qHTS for Inhibitors of human tyrosyl-DNA phosphodiesterase 1 (TDP1): qHTS in cells in presence of CPT; also: nearly all actives have a fitted effect of over 55% in size
Conditions: chicken DT40 Tdp1-/-;hTDP1 cells + 20 nM CPT, ATP luminescence, 48 h; series mostly up to 46.2 µM
Procedure, shortened: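 Chicken DT40 Tdp1-/- cells stably complemented with human TDP1 were seeded at 400 cells/well in medium containing 20 nM camptothecin, exposed to pin-transferred compounds, and grown at 37 °C for at least 48 hr. Viability was read as ATP luminescence.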
Potency is read from the fitted curve at half-maximal effect.

Row | SMILES | Potency
1 | CC1CCCCN1C(=O)Cn1c(=O)oc2cc(S(=O)(=O)N3CCCCC3)ccc21 (centres undefined) | inactive
2 | O=C(NCc1ccccc1)C1c2ccccc2OCC(=O)N1CCCN1CCOCC1 (centres undefined) | inactive
3 | CN(Cc1ccccc1)C(=O)c1cn(C)c2ccc(S(=O)(=O)N3CCCCC3)cc2c1=O | inactive
4 | O=C(CNS(=O)(=O)c1ccccc1)NCC(=O)OCc1ccccc1F | inactive
5 | Cc1cccc(NC(=O)CN2C(=O)c3ccccc3C2=O)c1C | inactive
6 | CC(OC(=O)CNC(=O)c1ccco1)C(=O)Nc1ccc(Cl)cn1 (centres undefined) | inactive
7 | C/C(=C/C(=O)N1CCN(C)CC1)C(=O)O | inactive
8 | O=C(Nc1ccc(NC(=O)c2ccc3c(c2)OCO3)cc1)c1cccc(Cl)c1 | inactive
9 | O=C(CSc1nc2c(c(=O)[nH]1)CN(Cc1ccc(F)cc1)CC2)Nc1ccccc1Cl | inactive
10 | Cc1nc2sc(C(c3ccco3)N3CCOCC3)c(O)n2n1 (centres undefined) | inactive
11 | O=C(O)C1CC=C(Cl)CC1C(=O)NCc1ccccc1 (centres undefined) | inactive
12 | CCN(C(=O)CSc1cccc[n+]1[O-])c1ccccc1 | inactive
13 | CCn1c(SCC(=O)NC2CC2)nnc1-c1ccccn1 | inactive
14 | COc1ccccc1N1CCN(/N=C\C(Br)=C\c2ccccc2)CC1 | 8.2 µM (active)
15 | O=C(Nc1ccc([N+](=O)[O-])cc1)c1cnn2c1NC(=C1CC1)C=C2C(F)F | inactive
16 | COc1ccc(C(C)C)cc1-c1ccc2nncn2c1 | inactive
17 | O=C(NCc1ccco1)/C(=C/c1cccc([N+](=O)[O-])c1)NC(=O)c1ccco1 | inactive
18 | Cc1ccc(OCCCC(=O)Nc2ccc(N3CCOCC3)cc2)cc1 | inactive
19 | Cc1cc2ccccn2c1C(=O)c1cccc(S(=O)(=O)N2CCOCC2)c1 | 14.6 µM (active)
20 | COc1cc(SC)ccc1C(=O)N(Cc1ccccc1)c1ccccc1 | inactive
21 | CCOc1ccc(NC(=O)CC2C(=O)N(c3ccccc3)C(=O)N2CCOC)cc1 (centres undefined) | inactive
22 | CCN(CC)CCNC(=O)c1ccc(NS(=O)(=O)c2ccc3c(c2)OCCO3)cc1 | inactive
23 | CC(C=Cc1ccccc1)=NNS(=O)(=O)c1ccc([N+](=O)[O-])cc1 | inactive
24 | Cn1c(=O)n(CCc2ccccc2)c(=O)c2c1nc1n2CCCN1c1ccccc1 | inactive
25 | Cc1ccc(/C=C/C(=O)OCC(=O)Nc2cccnc2Cl)cc1 | inactive
26 | CC(C)(C)c1cc(=O)n2c(nc3ccccc32)[nH]1 | inactive

Row | SMILES | Potency
27 | O=S(=O)(Nc1ncnc2sccc12)c1cccc(F)c1 | inactive
28 | O=C(CC(NC(=O)c1ccccc1)c1ccccc1)Nc1ccc(F)c(F)c1 (centres undefined) | inactive
29 | CCOc1ccc(C(=O)Nc2cc(Cl)ccc2-n2cncn2)cc1OC | inactive
30 | Cc1ccccc1N(C(=O)CNC(=O)c1cccs1)C(C(=O)NC1CCCC1)c1ccncc1 (centres undefined) | inactive
31 | COC(=O)c1ccc2nc(-c3ccc(Cl)cc3)c(Cc3cccc(F)c3)n2c1 | 20.6 µM (active)
32 | COC(=O)COc1cccc2c(=O)n(CC(=O)NCc3ccccc3)ccc12 | 1.84 µM (active)
33 | CCCc1[nH]nc2c1C(c1ccc(OC(=O)c3ccco3)cc1)C(C#N)=C(N)O2 (centres undefined) | inactive
34 | O=C(CCc1nc2ccccc2c(=O)[nH]1)OCC(=O)c1cccc(Cl)c1 | inactive
35 | CCNC(=S)NCC | inactive
36 | O=C1c2ccccc2C(c2nc3ccccc3[nH]2)N1c1ccccc1 (centres undefined) | inactive
37 | COCCN(CCOC)S(=O)(=O)c1ccc(C(=O)Nc2nc3c(s2)CCc2ccccc2-3)cc1 | 9.2 µM (active)
38 | O=C(Nc1cc(S(=O)(=O)N2CCOCC2)ccc1Cl)c1cc(=O)c2ccccc2o1 | 11.6 µM (active)
39 | O=S(=O)(NCC(c1ccco1)N1CCOCC1)c1cc(F)ccc1F (centres undefined) | inactive
40 | Cc1ccc(C(=O)Nc2ccc(OCc3cc(=O)n4c(C)csc4n3)cc2)cc1 | inactive
41 | Cc1ccc(C(=O)NC(=S)NCc2cccnc2)cc1 | inactive
42 | COc1cccc(NC(=O)CN(C)C(=O)c2cc(C3CC3)nn2-c2ccccc2)c1 | inactive
43 | NS(=O)(=O)c1cccc(NC(=O)COC(=O)c2cc([N+](=O)[O-])ccc2N2CCCC2)c1 | inactive
44 | COCCOC1CCN(C(=O)c2ccc(OC)c(OC3CCN(C(C)C)CC3)c2)CC1 | inactive
45 | N#C/C(=C\c1ccccc1C(F)(F)F)C(=O)Nc1ccccc1F | inactive
46 | CCn1ccnc1CNC(=O)CC1C(=O)NCCN1CCCc1ccccc1 (centres undefined) | inactive
47 | CC(=O)c1c(C)[nH]c(C(=O)OCC(=O)Nc2c(C)n(C)n(-c3ccccc3)c2=O)c1C | inactive
48 | Cc1cccc(-n2c(SCC(N)=O)nc3c(c2=O)C2(CCCCC2)Cc2ccccc2-3)c1 | inactive
49 | O=C(Nc1ccccc1)/C(=C\c1ccco1)NC(=O)c1ccco1 | inactive
50 | COc1ccc(NS(=O)(=O)c2cccc(C(=O)NCCc3ccc(S(N)(=O)=O)cc3)c2)cc1 | inactive
51 | O=C(NN=Cc1ccc([N+](=O)[O-])cc1)C1CC1 | inactive
52 | CCOC(=O)c1ccc(-n2c(C)nc3c(cnn3-c3ccccc3C)c2=O)cc1 | inactive

Row | SMILES | Potency
53 | COc1ccccc1C(=O)Nc1c(C(=O)Nc2ccc(C)cc2)oc2ccccc12 | 20.6 µM (active)
54 | Cc1ccc(S(=O)(=O)Oc2ccc(/C=N/NC(=O)c3ccncc3)cc2)cc1 | inactive
55 | CN(CC(=O)Nc1ccc(Cl)cc1)C(=O)c1ccc(COc2ccccc2)cc1 | inactive
56 | O=C(CCCOc1ccc(Cl)cc1Cl)NNC(=O)C1CCC1 | inactive
57 | Cn1c(CNC(=O)C(C)(C)C)nc2ccccc21 | inactive
58 | Cc1nc2sc3c(c2c(=O)n1NC(=O)CCl)CCCC3 | inactive
59 | Cc1oc(C(N)=O)cc1COc1ccc(C(N)=O)cc1 | inactive
60 | CC1(c2nnc(-c3ccncc3)o2)CC(c2cccnc2)=NO1 (centres undefined) | inactive
61 | O=C(NC1CCN(Cc2ccccc2)CC1)c1cc(Br)c(Br)[nH]1 | 18.4 µM (active)
62 | CC(=O)c1ccc(N2Cc3ccccc3C2)cc1 | inactive
63 | COc1ccc(NS(=O)(=O)c2cc3c(cc2C)N(C(C)=O)CCO3)cc1 | inactive
64 | COc1ccccc1C(=O)COC(=O)CNS(=O)(=O)c1ccc(NC(C)=O)cc1 | inactive
65 | COC(=O)c1ccc(NC(=O)c2cccc3c2C(=O)N(C2CCCCC2)C3)cc1 | inactive
66 | O=C(NCc1nnc(SCC(=O)N2CCC(Cc3ccccc3)CC2)o1)c1ccco1 | inactive
67 | O=C(NC(=O)c1ccccc1N1CCCCC1)Nc1ccc(Br)cc1 | inactive
68 | O=C(CSc1nc(-c2cccc(F)c2)[nH]c1-c1ccccc1)Nc1ccc2c(c1)OCO2 | 10.3 µM (active)
69 | CCc1ccnc(NC(=O)Nc2ccc(OCc3ccccc3)cc2)c1 | inactive
70 | CCc1cccc(C)c1NS(=O)(=O)c1c(C)nc2sccn2c1=O | inactive
71 | COc1cc(C(=O)N/C(=C\c2cn(C)c3ccccc23)C(=O)N2CCOCC2)cc(OC)c1OC | inactive
72 | O=C(c1cc2cc(F)ccc2[nH]1)N1CCN(c2ccc(F)cc2)CC1 | inactive
73 | COc1ccc(Cn2c(=S)[nH]c3cc(C(=O)NCCCN4CCOCC4)ccc3c2=O)cc1 | inactive
74 | O=C1OCCOC2CCCc3oc(-c4ccccc4)c1c32 (centres undefined) | inactive
75 | CCn1ccnc1CN(C)C(=O)c1cc(COc2ccc(Cl)cc2OC)on1 | inactive
76 | Cc1ccccc1N1CCN(C(=O)c2cccnc2)CC1 | inactive
77 | COc1ccccc1NS(=O)(=O)c1ccc(C(=O)N2CCN(c3ccccc3O)CC2)cc1 | 18.4 µM (active)
78 | Cc1ccc(-c2cc(=O)c3ccc(F)cc3[nH]2)cc1 | 18.4 µM (active)

Row | SMILES | Potency
79 | C=CC[C@@H](CC(=O)N[C@H](CO)Cc1ccccc1)C(=O)N[C@H](C)COC(=O)[C@@H](CC=C)Cc1ccc(F)cc1 | 20.6 µM (active)
80 | O=c1[nH]c(CCl)nc2cc(-c3ccc(Cl)cc3)sc12 | 5.17 µM (active)
81 | CCOC(=O)Cc1csc(NC(=O)COc2ccc3c(C)cc(=O)oc3c2)n1 | inactive
82 | O=C1Cc2cc(S(=O)(=O)Nc3ccc(OC(F)(F)F)cc3)cc3c2N1CCC3 | 9.2 µM (active)
83 | COCCNS(=O)(=O)c1cc(-c2nn3c(C)nnc3c3ccccc23)ccc1C | inactive
84 | O=C(N1CCCC1)C12CC3CC(C1)CC(C(=O)N1CCCC1)(C3)C2 | inactive
85 | O=C(COc1ccccc1O)NC1CCCC1 | inactive
86 | CCOc1c2ccc(C(=O)NC3CCCc4ccccc43)cc2nn1CC (centres undefined) | inactive
87 | Brc1ccc(-c2n(-c3ccccn3)c3ccccc3[n+]2-c2ccccn2)cc1 | 18.4 µM (active)
88 | CCN(C(=O)CN1CCN(Cc2ccccc2)CC1)c1c(N)n(Cc2ccccc2)c(=O)[nH]c1=O | 11.6 µM (active)
89 | CC1(C)O[C@@H]2[C@H](O1)[C@@H](COS(=O)(=O)O)O[C@H]2n1ccc(=O)[nH]c1=O | inactive
90 | CCCc1[nH]nc2c1C(C1CC=CCC1)C(C#N)=C(N)O2 (centres undefined) | 16.4 µM (active)
91 | CCc1ccc(OCCCn2c(CCCNC(=O)C3CCCCC3)nc3ccccc32)cc1 | 8.91 µM (active)
92 | CCC1CCCCN1C(=O)CSc1nc2c(c(=O)n(C)c(=O)n2C)n1C (centres undefined) | inactive
93 | Cc1cccc(C(=O)Nc2ccccc2-c2nnn(CC(=O)Nc3ccc4c(c3)OCCO4)n2)c1 | inactive
94 | O=C(CSc1nncn1-c1cccnc1)N1CCOCC1 | inactive
95 | CCOC(=O)c1cc(-c2sc(NC(=O)c3ccccc3)nc2C)n(Cc2ccccc2)n1 | 16.4 µM (active)
96 | COc1ccc(-c2nc3cc(C)ccn3c2NC2CCCCC2)cc1SC1CCCCC1 | 29.6 µM (active)
97 | COc1cccc(CNC(=O)c2cc(=O)[nH]c3ccc(S(=O)(=O)N4CCCCC4)cc23)c1 | inactive
98 | CCN(CC)C(=O)c1nc[nH]c1C(=O)N(C)Cc1ccccc1 | inactive
99 | CCN(CC)CCn1c2c(c(SCC(=O)Nc3ccc(C(C)C)cc3)nc1=O)CCC2 | inactive
100 | COc1cccc(NC(=O)N(C)C[C@@H]2Oc3ncc(Br)cc3C(=O)N([C@@H](C)CO)C[C@H]2C)c1 | inactive
101 | NC(=O)c1oc2ccccc2c1NC(=O)CS(=O)(=O)c1ccccc1 | inactive
102 | CC(=O)c1cccc(NC(=O)CN2C(=O)c3cccnc3Oc3ccc(Cl)cc32)c1 | 18.4 µM (active)
103 | Cc1ccc(C(=O)Nc2ncccc2C)cc1S(=O)(=O)N1CCOCC1 | inactive
104 | COc1cccc(C(=O)OCC(=O)c2[nH]c(C)c(C(C)=O)c2C)c1 | inactive
